Reference: PubChem BioAssay
Measured potencies and affinities stand elsewhere. Values without a mark were called inactive.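 How the source made its calls: active means a dose-response fit showing signal loss, with half-maximal concentration no higher than twice the top tested dose; inconclusive means flat fit between 30% and 70% signal loss, or poor fit; inactive means the rest.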

assay: HepG2 cell cytotoxicity, dose response, cytotoxicity control, cherry-picks, set 2 (AID 687002); settings: HepG2 viability, ATP luminescence (CellTiter-Glo), 48 h; series mostly up to 26 µM; activity change, negative = cytotoxicity: at the top concentration

Row | SMILES | activity change, negative = cytotoxicity
1 | O=C(Nc1cccc(F)c1)N[C@H]1CC[C@@H](CCNS(=O)(=O)c2cccc(Cl)c2)O[C@@H]1CO | 13.9%
2 | CCC(=O)N1[C@@H]2Cn3c(cccc3=O)[C@H]1[C@@H](C(=O)NCc1ccccc1)[C@@H]2CO | 4.43% [at 23.5 µM]
3 | Cc1ccc(S(=O)(=O)N[C@@H]2CCCN(Cc3cccc(OCCO)c3)C2)cc1 | 1.87% [at 21 µM]
4 | C[C@H](CO)N1C[C@H](C)[C@@H](CN(C)C(=O)c2cccc(F)c2)Oc2cc(-c3cncnc3)ccc2S1(=O)=O | -2.09%
5 | COc1ccc(NC(=O)N(C)C[C@H]2OCCCC[C@@H](C)Oc3ccc(N(C)C)cc3C(=O)N([C@H](C)CO)C[C@H]2C)cc1 | -14.5%
6 | COc1ccc(NC(=O)N(C)C[C@@H]2OCCCC[C@H](C)Oc3ccc(NC(=O)Nc4ccc5c(c4)OCO5)cc3C(=O)N([C@H](C)CO)C[C@@H]2C)cc1 | 6.57%
7 | CNC[C@@H]1Oc2cc(Br)ccc2S(=O)(=O)N([C@H](C)CO)C[C@H]1C | 13.9%
8 | O=C(C[C@H]1CC[C@@H]2[C@H](COC[C@@H](O)CN2Cc2cccc(C(F)(F)F)c2)O1)NCc1ccc(Cl)cc1 | 0.775% [at 23.5 µM]
9 | C[C@@H]1CN([C@H](C)CO)C(=O)c2cc(-c3ccc(F)cc3)cnc2O[C@H]1CN(C)CC1CCCCC1 | -11.6%
10 | CC(C)NC(=O)Nc1ccc2c(c1)C(=O)N([C@@H](C)CO)C[C@@H](C)[C@@H](CN(C)C(=O)c1ccncc1)OCCCC[C@@H](C)O2 | 0.901%
11 | CCCN(C)C[C@H]1OCCCC[C@@H](C)Oc2ccc(NC(=O)NC(C)C)cc2C(=O)N([C@@H](C)CO)C[C@H]1C | 5.34%
12 | CO[C@@H]1CN(C)C(=O)c2cc(NC(=O)C3CC3)ccc2OC[C@H](C)N(C(=O)c2ccncc2)C[C@H]1C | 11.5%
13 | Cc1cccc(C)c1NC(=O)CN1CCN(C(=O)CNC(=O)c2ccc(N3CCCC3=O)cc2)CC1 | 9.91% [at 12 µM]
14 | C[C@@H]1CCCCO[C@H](CN(C)C(=O)c2ccncc2)[C@H](C)CN([C@H](C)CO)C(=O)c2cc(NC(=O)CCC(F)(F)F)ccc2O1 | 20.3%
15 | O=C(C[C@H]1C=C[C@H](NC(=O)C2CCC2)[C@@H](CO)O1)NC1CCC1 | -10.9%
16 | CNC(=O)C[C@H]1CC[C@H]2[C@@H](COc3ccc(NC(=O)Nc4ccccc4)cc3C(=O)N2C)O1 | 0.493%
17 | C=CCNC(=O)CN(c1ccc(F)cc1)S(=O)(=O)c1ccc(OC)cc1 | 0.279%

Row | SMILES | activity change, negative = cytotoxicity
18 | O=C(Nc1ccc(F)cc1)N1C[C@@H]2[C@H](c3ccccc31)[C@H](CO)N2Cc1cocn1 | 5.14%
19 | Cc1ccccc1S(=O)(=O)N[C@H]1CC[C@H](CCNS(=O)(=O)c2cccc(F)c2)O[C@H]1CO | 0.284%
20 | C[C@@H]1CN([C@@H](C)CO)C(=O)CCCn2cc(nn2)CO[C@@H]1CN(C)C(=O)CCCN(C)C | 17.6% [at 28.5 µM]
21 | Cc1cccc(C)c1NC(=O)CNC(=O)C1CCCC1 | -14.7%
22 | COc1ccccc1-c1ccc([C@H]2[C@@H](C#N)N(C(=O)C3CC3)[C@@H]2CO)cc1 | -11.8% [at 23.5 µM]
23 | CNC[C@@H]1Oc2c(NS(=O)(=O)c3cccs3)cccc2C(=O)N([C@@H](C)CO)C[C@H]1C | 26.5%
24 | C[C@@H]1CCCCO[C@@H](CN(C)Cc2ccncc2)[C@@H](C)CN([C@@H](C)CO)C(=O)c2cc(NC(=O)c3ccncc3)ccc2O1 | 15.9% [at 23.5 µM]
25 | CC(Sc1ncnc2c1cnn2-c1ccccc1)C(=O)Nc1ccc(N2CCOCC2)cc1 (stereo not drawn) | 0.403%
26 | C[C@@H]1CN([C@@H](C)CO)C(=O)c2cc(NS(=O)(=O)c3ccc(F)cc3)ccc2O[C@@H](C)CCCCO[C@@H]1CN(C)Cc1ccc2c(c1)OCO2 | 40.3%
27 | C[C@@H](O)C#Cc1ccc([C@@H]2[C@H]3CN(CC4CC4)CCCCN3[C@H]2CO)cc1 | -8.64%
28 | CCS(=O)(=O)NCC[C@@H]1CC[C@@H](NS(=O)(=O)c2cccc(F)c2)[C@@H](CO)O1 | -5.15%
29 | CCCNC(=O)N1[C@@H](CO)[C@@H](c2ccc(-c3ccccc3)cc2)[C@@H]1CNC(C)=O | 3.3%
30 | C/C=C/c1ccc([C@H]2[C@@H](C#N)N(S(=O)(=O)c3cccc(F)c3)[C@H]2CO)cc1 | 17.9% [at 23.5 µM]
31 | COc1ccccc1C#Cc1ccc2c(c1)O[C@@H](CN(C)C(C)=O)[C@@H](C)CN([C@H](C)CO)S2(=O)=O | -7.21%
32 | C[C@@H]1CN([C@@H](C)CO)C(=O)c2cc(/C=C/c3ccccc3)cnc2O[C@@H]1CN(C)S(C)(=O)=O | 9.67%
33 | Cc1cc(C)c(NC(=O)C2CCCCN2C)c(C)c1 (stereo not drawn) | -0.645%
